The values below come from PubChem BioAssay (NCI).

Compounds without any hit were thinned out: in the full panel of roughly 83,000, 20% have a hit.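 The endpoint reported here, percent growth, reads 100 for growth as untreated, 0 for no net growth and -100 for all cells dead.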 Calls of active or inactive are those of the source. Rule for the calls: active = growth percent below 10; inactive = the rest.

In the first assay the test system is SK-MEL-28 melanoma. The assay is described as follows: NCI-60 one-dose screen, 48 h (100 = growth as untreated, 0 = no growth, -100 = all killed). The settings on record: 10 µM unless noted.
`Cc1ccc(NC(=O)N[C@@H](Cc2cc(F)cc(F)c2)C(=O)NC2C(=O)N3CCC[C@H]3C(=O)N3CCCC[C@H]3C(=O)N[C@@H](C)C(=O)N3C[C@H](C)C[C@H]3C(=O)O[C@H]2C)c(F)c1` (stereo partly drawn): the growth was 44.1% (inactive).

For `COc1ccc(/C=C/C(=O)c2nnn(-c3ccc(C(=O)O)cc3)c2C)cc1OC`, the growth was 107% (inactive). The same measure, in the same setting: as for `O=C(Nc1cc(F)cc2cccnc12)c1cnc(N2CCOCC2)cn1`, the figure is 77.4% (inactive); as for `Oc1ccccc1-c1nnc(SCc2ccc(O)c3ncccc23)o1`, 51.2% (inactive).

`COc1cc(/C=C2\SC(=O)NC2=O)ccc1OCC(=O)Nc1ccc(C(=O)/C=C/c2cc3ccccc3nc2Cl)cc1`: the growth was 105% (inactive). For `Nc1nc(-c2cccc([N+](=O)[O-])c2)c(N=Nc2ccccc2Cl)s1`, the growth was 93.7% (inactive). Same read-out and setting: in the case of `Oc1ccc(-c2nnc(SCc3ccc(O)c4ncccc34)o2)cc1` it was 22.7% (inactive); in that of `O=c1[nH]c2cc(Cl)ccc2n1C1CCN(c2ccc3nnc(Cl)n3n2)CC1`, 91.1% (inactive). Turning to `O=C(Nc1cccc(Cl)c1)Nc1nc2ccc([N+](=O)[O-])cc2s1`, the growth was 0.117% (active). The same measure, in the same setting: in the case of `Cn1cc(-c2nn3cc(-c4cccnc4)nc3s2)c2cc(F)ccc21` it was 81.7% (inactive); in that of `COc1ccc(CCN2C(=O)/C(=C/c3nc(CO)cs3)SC2=S)cc1`, 97.2% (inactive); in that of `C/C(=N\NC(=S)Nc1ccc(Br)cc1)c1cc2ccccc2oc1=O`, 21.6% (inactive). The same measure, in the same setting: in the case of `O=C1[C@H]2Cc3c([nH]c4ccccc34)[C@@H](c3ccc(Cl)cc3)N2C(=O)CN1C1CCN(Cc2c(Cl)cccc2Cl)CC1` it was 103% (inactive); in that of `Oc1ccccc1-c1nnc(SCc2ccc(O)c3ncccc23)n1-c1ccccc1`, 14.8% (inactive). The same measure, in the same setting: in the case of `CC1=C2C(=C[C@@](C)(COS(N)(=O)=O)[C@@H]2O)C(=O)[C@](C)(O)C12CC2` it was 87.6% (inactive); in that of `CC1(COc2ccc3ncc(C#Cc4cncc(C(=O)Nc5cc(C(C)(C)C)on5)c4)n3n2)COC1`, 51.4% (inactive); in that of `NC(=S)N/N=C(/C=C/c1cn(-c2ccccc2)nc1-c1ccc(Cl)cc1)c1cc2ccccc2oc1=O`, 73% (inactive). In the case of `O=C(/C=C1\C=CN(CCCCO)c2ccccc21)n1ccc2ccccc21`, the growth was 108% (inactive). As to `Cc1cc(NS(=O)(=O)c2ccc(-c3cnc(C4CC4)o3)cc2)ccc1I`, the growth is 62% (inactive). Still for that read-out and setting: as for `Oc1ccc(CSc2nnc(-c3ccccc3)o2)c2cccnc12`, the figure is 21.7% (inactive); as for `CS(=O)(=O)c1ccc2c(c1)c1c(n2S(=O)(=O)c2ccc(Cl)cc2)CCCC1`, 64.2% (inactive).

For `CN(C)C(=O)c1ccccc1-n1cnc2ccccc2c1=O`, the growth was 103% (inactive). As for `C=C(C)C(=O)O[C@H]1C[C@@]2(C)OC(=CC2=O)[C@H](C)[C@H](O)[C@H]2OC(=O)C(=C)[C@@H]21`, the growth was 61.7% (inactive). Turning to `O=C(Nc1cc(Cl)cc(Cl)c1)Nc1nc2ccc([N+](=O)[O-])cc2s1`, the growth was -2.55% (active). On the same count and under the same terms, in the case of `C#C[C@]1(O)CC[C@H]2[C@@H]3CC=C4c5sc(Nc6ccc(OC)nc6)nc5CC[C@]4(C)[C@H]3CC[C@@]21C` it was 68.8% (inactive). Same read-out and setting: as for `CCOc1ccc2nc(NC(=O)Nc3ccccc3C)sc2c1`, the figure is 54.1% (inactive); as for `CN(c1ccc(Br)cc1)S(=O)(=O)c1ccc(-c2cnc(C3CC3)o2)cc1`, 58.1% (inactive); as for `Cc1cc(Cl)cc(NS(=O)(=O)c2ccc(-c3cnc(C4CC4)o3)cc2)c1`, 55.4% (inactive). Still for that read-out and setting: as for `N/C(=N\c1nc2ccc([N+](=O)[O-])cc2s1)C(Cl)(Cl)Cl`, the figure is 72.2% (inactive); as for `CS(=O)c1nccc(-c2c(-c3ccc(F)c(OCCc4ccc(F)cc4)c3)nc3sccn23)n1` (stereo not drawn), 64.8% (inactive). Take `CN(c1ccc(F)cc1)S(=O)(=O)c1ccc(-c2cnc(C3CC3)o2)cc1`: the growth was 56.7% (inactive).

`Cc1cn(-c2cc(NC(=O)c3cncc(C#Cc4cnc5ccc(OCCCS(C)(=O)=O)nn45)c3)cc(C(F)(F)F)c2)cn1`: the growth is 31.5% (inactive).

A further assay concerns SK-MEL-2 melanoma. Described as above. The settings on record: 10 µM unless noted.
For `COc1ccc(/C=C/C(=O)c2nnn(-c3ccc(C(=O)O)cc3)c2C)cc1OC`, the growth is 101% (inactive). On the same count and under the same terms, in the case of `O=C(Nc1cc(F)cc2cccnc12)c1cnc(N2CCOCC2)cn1` it was 96% (inactive). Still for that read-out and setting: in the case of `Oc1ccccc1-c1nnc(SCc2ccc(O)c3ncccc23)o1` it was 34.1% (inactive); in that of `COc1cc(/C=C2\SC(=O)NC2=O)ccc1OCC(=O)Nc1ccc(C(=O)/C=C/c2cc3ccccc3nc2Cl)cc1`, 103% (inactive); in that of `Oc1ccc(-c2nnc(SCc3ccc(O)c4ncccc34)o2)cc1`, 17% (inactive). For the compound `C[C@H]1[C@H](C)CC[C@]2(COC(=O)c3cccnc3)CC[C@]3(C)C(=CC[C@@H]4[C@@]5(C)CCCNC(C)(C)[C@@H]5CC[C@]43C)[C@H]12`, the growth was 98.6% (inactive). In the case of `O=c1[nH]c2cc(Cl)ccc2n1C1CCN(c2ccc3nnc(Cl)n3n2)CC1`, the growth was 93.1% (inactive). On the same count and under the same terms, as for `COc1ccc(N2CCN(C(=O)CSc3ccc(-c4nc5cc(C)c(C)cc5[nH]4)cn3)CC2)cc1`, the figure is 87.1% (inactive); as for `Cc1cc(F)cc(NS(=O)(=O)c2ccc(-c3cnc(C4CC4)o3)cc2)c1`, 67% (inactive). As for `Oc1ccc(CSc2nnc(-c3ccncc3)o2)c2cccnc12`, the growth is 8.88% (active). On the same count and under the same terms, as for `O=C(COc1ccc(/C=C2\SC(=O)NC2=O)cc1)Nc1ccc(C(=O)/C=C/c2cc3ccccc3nc2Cl)cc1`, the figure is 91% (inactive). On the same count and under the same terms, in the case of `O=C(Nc1cccc(Cl)c1)Nc1nc2ccc([N+](=O)[O-])cc2s1` it was -24.1% (active); in that of `COc1ccc(CCN2C(=O)/C(=C/c3nc(CO)cs3)SC2=S)cc1`, 96.9% (inactive). The same measure, in the same setting: in the case of `O=C1[C@H]2Cc3c([nH]c4ccccc34)[C@@H](c3ccc(Cl)cc3)N2C(=O)CN1C1CCN(Cc2c(Cl)cccc2Cl)CC1` it was 102% (inactive); in that of `O=C1[C@H]2Cc3c([nH]c4ccccc34)[C@@H](c3c(Cl)cccc3Cl)N2C(=O)CN1C1CCN(Cc2ccccc2)CC1`, 114% (inactive). Regarding `Oc1ccccc1-c1nnc(SCc2ccc(O)c3ncccc23)n1-c1ccccc1`, the growth is 23.1% (inactive). On the same count and under the same terms, in the case of `CC1=C2C(=C[C@@](C)(COS(N)(=O)=O)[C@@H]2O)C(=O)[C@](C)(O)C12CC2` it was 41.2% (inactive); in that of `NC(=S)N/N=C(/C=C/c1cn(-c2ccccc2)nc1-c1ccc(Cl)cc1)c1cc2ccccc2oc1=O`, 82.5% (inactive); in that of `O=C(/C=C1\C=CN(CCCCO)c2ccccc21)n1ccc2ccccc21`, 101% (inactive). For the compound `Cc1cc(NS(=O)(=O)c2ccc(-c3cnc(C4CC4)o3)cc2)ccc1I`, the growth is 63.3% (inactive).

For the compound `Oc1ccc(CSc2nnc(-c3ccccc3)o2)c2cccnc12`, the growth was 35.4% (inactive).

As for `CN(C)C(=O)c1ccccc1-n1cnc2ccccc2c1=O`, the growth is 107% (inactive). On the same count and under the same terms, in the case of `C=C(C)C(=O)O[C@H]1C[C@@]2(C)OC(=CC2=O)[C@H](C)[C@H](O)[C@H]2OC(=O)C(=C)[C@@H]21` it was 43.1% (inactive). The same measure, in the same setting: as for `O=C(Nc1cc(Cl)cc(Cl)c1)Nc1nc2ccc([N+](=O)[O-])cc2s1`, the figure is -22.2% (active); as for `C#C[C@]1(O)CC[C@H]2[C@@H]3CC=C4c5sc(Nc6ccc(OC)nc6)nc5CC[C@]4(C)[C@H]3CC[C@@]21C`, 68% (inactive); as for `CCOc1ccc2nc(NC(=O)Nc3ccccc3C)sc2c1`, 48.5% (inactive). The same measure, in the same setting: as for `CN(c1ccc(Br)cc1)S(=O)(=O)c1ccc(-c2cnc(C3CC3)o2)cc1`, the figure is 69.5% (inactive). With `CCNC(=NCCCN(C)C)N/C(N)=N/c1nc2ccccc2s1`, the growth is 92.9% (inactive). On the same count and under the same terms, in the case of `Cc1cc(Cl)cc(NS(=O)(=O)c2ccc(-c3cnc(C4CC4)o3)cc2)c1` it was 78.1% (inactive); in that of `N/C(=N\c1nc2ccc([N+](=O)[O-])cc2s1)C(Cl)(Cl)Cl`, 120% (inactive). Still for that read-out and setting: as for `CN(c1ccc(F)cc1)S(=O)(=O)c1ccc(-c2cnc(C3CC3)o2)cc1`, the figure is 77.6% (inactive).
